In the library only some 1.5% were active in any assay of this set; here they are far more common.
miR-122 sensor: blocks miR-122 activity in Huh7 sensor cells. Huh7 miR-122 Renilla luciferase sensor, 48 h; neutral wells = 0, positive control = 100. activation (reporter increase), % at 12.5 µM. 0.3% of 340,000 active. AID 602342;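 active means mean replicate activation score at least 90 and every replicate individually at or above 90; inconclusive means only one of the two criteria met; inactive means neither criterion met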;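 further: higher luciferase means less miR-122 activity so hits act as miR-122 inhibitors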
CendR NRP1 mod: modulators of CendR peptide binding to human neuropilin-1; inhibition, % at 25 µM; 0.85% of 360,000 active; FAM-RPARPAR peptide binding to NRP-1, fluorescence polarization;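 active means inhibition or corrected inhibition above about 18%, plus a signal ratio from 0.5 to 1.5, limit read from the data, passing the limit was not always enough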
RAD52 inh: RAD52 (human) annealing inhibition | recombinant RAD52 DNA annealing, FRET fluorescence | inhibition, % at 18.7 µM | 0.46% of 360,000 active | AID 651710;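 active means every replicate showing at least 50% inhibition; inconclusive means mean inhibition at least 50% but not in every replicate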
Glyco luc inh: blocks N-linked glycosylation in D54 reporter cells; D54 ERlucT glycosylation luciferase reporter, 24 h; percent of 100 nM tunicamycin response; 0.23% of 360,000 active; AID 588692; reporter increase, % at 12.5 µM;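 active means mean luciferase reporter signal, scaled so untreated is 0 and the glycosylation-blocking control 100, at or above a set limit in every replicate; inconclusive means mean reaches the limit but not every replicate does; inactive means mean below the limit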;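 further: luciferase carries N-glycosylation sites so blocking glycosylation raises the light; 0% = median of neutral control wells and 100% = median of 100 nM tunicamycin wells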
RAD54 inh: inhibitors of human RAD54 branch migration; inhibition, % at 10.4 µM; 0.14% of 360,000 active; RAD54 Holliday junction branch migration, FAM/BHQ fluorescence; Q92698; AID 602329;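 active means mean normalized replicate activity at least 40 and at least half of replicates scoring 40 or more; inconclusive means only one of the two criteria met; inactive means mean below 40 and under half of replicates reaching 40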;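 further: 0% = median of neutral control wells and 100% = median of positive control wells; inhibitors cause a drop in the FAM fluorescence signal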
Target sequence (Q92698 whole entry, looked up): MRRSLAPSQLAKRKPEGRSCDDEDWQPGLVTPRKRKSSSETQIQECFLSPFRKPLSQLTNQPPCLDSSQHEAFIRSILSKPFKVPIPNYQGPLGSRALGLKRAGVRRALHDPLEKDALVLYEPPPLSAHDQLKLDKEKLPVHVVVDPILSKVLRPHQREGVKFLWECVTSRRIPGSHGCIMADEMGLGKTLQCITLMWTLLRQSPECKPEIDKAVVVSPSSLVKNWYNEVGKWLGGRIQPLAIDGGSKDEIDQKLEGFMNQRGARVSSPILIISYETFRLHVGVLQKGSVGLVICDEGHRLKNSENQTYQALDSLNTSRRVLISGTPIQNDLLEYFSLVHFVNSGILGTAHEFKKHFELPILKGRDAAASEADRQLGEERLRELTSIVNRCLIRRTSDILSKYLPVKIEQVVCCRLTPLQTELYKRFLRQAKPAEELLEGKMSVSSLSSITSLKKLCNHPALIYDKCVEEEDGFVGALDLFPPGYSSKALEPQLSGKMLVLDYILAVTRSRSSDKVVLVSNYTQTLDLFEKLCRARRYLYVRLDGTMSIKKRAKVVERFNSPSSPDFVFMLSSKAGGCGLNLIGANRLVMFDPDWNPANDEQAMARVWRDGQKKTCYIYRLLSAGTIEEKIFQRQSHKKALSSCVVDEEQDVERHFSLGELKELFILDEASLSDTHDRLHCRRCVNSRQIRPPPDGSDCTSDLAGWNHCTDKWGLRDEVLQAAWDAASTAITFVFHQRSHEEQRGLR
FID counter: displaces DNA intercalator in HCV helicase counter-screen; DNA fluorescent intercalator displacement, fluorescence; inhibition, % at 7.9 µM; 0.17% of 290,000 active; AID 1845; in the data active means inhibition above about 37%;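 further: 0% = vehicle and 100% = reference compound; higher means more ethidium bromide displaced from hairpin DNA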
Rad54 DNA ctr: DNA binding artifact in Rad54 counter-screen. shares compounds with RAD54 inh. Acridine orange-DNA displacement, fluorescence polarization, 20 min. AC50, µM (doses to about 35 µM), without a hit: at the highest dose activity change, negative = DNA binding. 8% of 460 active. AID 651673;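 active means signal drop giving an AC50 within twice the top valid tested concentration of each sample, actives reach about 35 µM in these data; inactive means activity opposite to expected, plus the rest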;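 further: polarization loss reports compound binding to salmon sperm DNA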
miR-27b qPCR: selectivity of miR-122 inhibitors: effect on miR-27b in Huh7; 35 tested, under 10 active; Huh7 miR-27b levels, qRT-PCR, 48 h; relative miR-27b level (unnormalised ratio), ratio at 35 µM; shares compounds with miR-122 sensor; AID 687039;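 active means compounds lowering miR-27b whose fitted half-maximal dose is at most twice their top tested dose; inconclusive means flat curve with moderate drop, or poor fit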
RAD52 DNA ctr: counter-screen for RAD52 inhibitors: DNA binding compounds; Salmon sperm DNA/acridine orange FP displacement; AC50, µM; shares compounds with RAD52 inh; AID 652128; 8% of 1,000 active;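 active means fitted half-maximal concentration for signal loss at or below twice the highest dose tested, in every separate run, actives reach about 64 µM in these data; inconclusive means runs disagree, or flat partial signal loss, or poor fit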
* = called active by the depositor; i = inactive; ? = inconclusive; / = no result shown; [ ] = another dose, or the depositor's remark.

SMILES	miR-122 sensor	CendR NRP1 mod	RAD52 inh	Glyco luc inh	RAD54 inh	FID counter	Rad54 DNA ctr	RAD52 DNA ctr	others
O=C(Nc1ccc(Nc2ccncc2)cc1)c1ccc(Nc2ccnc3ccc([N+](=O)[O-])cc23)cc1	-1.8	9.3	93.6*	0.2	128.3*	38.9*	4.1%	i
CN1C(=O)c2cc(NC(=O)C3CCOCC3)ccc2OC[C@@H]2O[C@H](CC(=O)O)CC[C@H]21	-1.9[16.7 µM]	/	11.7	/	4.3	/	/	/
CN(C)c1ccc(NC(=O)C[n+]2ccccc2)cc1	-10.9	-1.7	45.3	2.8	-20.2	2.9	/	i
Cc1ccc(NS(=O)(=O)c2cc(C(=O)NCc3ccccn3)ccc2Cl)cc1C	101.2*	4.8	/	-2.1	4.9	-20.9	/	/	miR-27b qPCR=0.973
COc1cccc(N2CCN(C(=O)c3oc4ccccc4c3NC(=O)CCc3cc(OC)no3)CC2)c1	?	1.1	-15.1	-0.6	4.0	-40.4	/	/	miR-27b qPCR=0.64
CN(C)CCNC(=O)c1cccc(-c2cnc3c(NC=O)cc(-c4cccs4)cn23)c1	-5.2	-20.2	67.9*	-4.7	62.9*	/	-17.5%	i
COCCNC(=O)C[C@@H]1CC[C@H](NC(=O)NC2CCCC2)[C@H](CO)O1	3.5[16.7 µM]	/	1.2	/	8.7	/	/	/
COc1ccc(OC)c(Nc2nc(NCCCN(C)C)nc(N)c2[N+](=O)[O-])c1	-5.4	1.1	95.0*	3.2	74.0*	40.7*	-21.2%	i
COc1ccccc1NC(=O)N1C[C@@H]2[C@H](c3ccccc31)[C@@H](CO)N2C(C)=O	0.0[16.7 µM]	/	-8.0	/	-10.2	/	/	/
CC1CCCCN1C(=O)c1cc2nc(-c3ccccc3)cc(-c3ccccc3)n2n1 (configuration not stated)	120.8*	4.3	/	-4.9	-9.4	-26.7	/	/	miR-27b qPCR=0.901
CCCCN(CC)CCNC(=S)Nc1ccc2nc(N3CCN(C)CC3)cc(C)c2c1	-10.1	12.7	59.6*	0.7	55.4*	43.0*	6.5%	i
CCCN(CCC)CCCNC(=S)Nc1ccc2nc(N3CCN(C)CC3)cc(C)c2c1	-0.5	-5.5	75.4*	3.4	62.7*	44.5*	-9.5%	i
CN(C)CCNC(=O)c1cccc(-c2cnc3c(NC=O)cc(-c4ccccc4F)cn23)c1	-9.1	-8.9	96.4*	-0.8	63.0*	/	5.6%	i
C[C@@H]1CN([C@H](C)CO)S(=O)(=O)c2ccc(C#CC3CC3)cc2O[C@H]1CN(C)C(=O)c1cnccn1	0.8[16.7 µM]	/	10.8	/	4.8	/	/	/
COc1ccc(S(=O)(=O)N(C)C[C@@H]2Oc3ccc(NC(=O)C4CCCCC4)cc3C(=O)N([C@@H](C)CO)C[C@H]2C)cc1	5.0[16.7 µM]	/	-2.9	/	7.4	/	/	/
COc1ccc(Nc2cc(C)nc3ccc(OC)cc23)cc1	-3.5	29.2*	55.5*	19.3	64.0*	21.9	3.5%	i
Nc1ccc(Nc2nc(-c3ccncc3)cs2)cc1	20.4	-1.0	-8.6	-10.5	-11.6	-3.8	/	/
CN1CCN(c2nc(-c3cccc([N+](=O)[O-])c3)nc3ccccc23)CC1	/	4.8	14.4	2.9	74.6*	25.0	-21.8%	i
CN(C)CCCN(C(=O)c1ccco1)c1nc(-c2ccc(Cl)cc2)cs1	-15.5	2.2	52.0*	3.7	53.0*	23.6	-15.9%	i
FC(F)(F)c1cccc(Oc2ccc3c(C(F)(F)F)cc(C(F)(F)F)nc3n2)c1	0.5	-2.3	11.3	3.2	-5.9	-3.7	/	/
CN(C)CCNC(=O)c1cccc(-c2cnc3c(NC=O)cc(-c4ccc(C(=O)N5CCOCC5)cc4)cn23)c1	-0.6	4.0	62.6*	0.8	?	/	-5.2%	i
Cc1cc(-c2cc(NC=O)c3ncc(-c4cccc(C(=O)NCCN(C)C)c4)n3c2)cc(C)c1O	-3.2	10.5	91.8*	-2.0	62.0*	/	-4.2%	i

Bioassay records deposited in PubChem BioAssay by several laboratories.
